PubChem BioAssay AID1845227 (National Center for Advancing Translational Sciences (NCATS), 2023)
Results filed as inconclusive are left out. Calls of active or inactive are those of the source. The call rests on the fitted dose curve; in most records, active means well fitted inhibition curve with a large enough effect; inconclusive means small, poorly fitted or top-dose-only effect; inactive means no such curve, though single readings can be large or run the other way.

molecular target: Luciferin 4-monooxygenase (Photinus pyralis) (UniProt P08659); test: Confirmatory firefly luciferase (FLuc) qHTS assay for identification of artifact compounds; conditions: purified FLuc enzyme, luminescence, 5 min; series mostly up to 38.9 µM;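 on Activity change, negative = inhibition: 0% = DMSO and -100% = no enzyme control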
In short: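 Compounds were preincubated 15 min at room temperature with 10 uM D-luciferin and 10 uM ATP in Tris acetate pH 7.6. 10 nM Photinus pyralis luciferase was then added, and luminescence was read after 5 min.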
Potency means the concentration at half of the fitted maximal effect.

Potency, active:
Cc1cccc(-c2noc(-c3cc(C(C)C)[nH]n3)n2)c1 6.12 µM
Cc1cc(Cl)ccc1NC(=O)c1cc2ccccn2n1 8.64 µM

Potency, inactive:
CC(C)c1ccc(Cn2c(COc3ccccc3)nc3ccccc32)cc1
COc1ccc(-c2nnc3n2N=C(c2cc(OC)ccc2OC)CS3)c(OC)c1
COc1cc(C2C(C(=O)Nc3ccc(Cl)cc3)=C(C)Nc3nc(SC)nn32)cc(OC)c1OC (centres undefined)
Cc1ccc(-n2nnnc2CNC(=O)C(C)C)cc1C
COCCNC(=O)CCCn1c(SCC(=O)Nc2cccc(C)c2)nc2c(sc3ccccc32)c1=O
CCCNC(=O)c1ccccc1NC(=O)c1nsc2ccccc12
Cc1ccccc1CNC(=O)C(C)N(c1ccccc1)S(C)(=O)=O (centres undefined)
O=C(c1ccc2c(c1)N(Cc1ccccc1)C(=O)c1ccccc1S2(=O)=O)N1CCN(c2ccccc2)CC1
CCC(=O)N1CCc2cc(CNC(=O)Nc3cc(OC)c(OC)c(OC)c3)ccc21
O=C(Nc1ccc(Oc2ccccc2)cc1)Nc1nnc(-c2ccncc2)s1
Cc1ccc(CNS(=O)(=O)c2ccc(-c3cc(C(F)(F)F)on3)s2)cc1
CCOC(=O)c1c(C)[nH]c(C)c1S(=O)(=O)N1CCC(C(=O)N2CCN(c3ccccc3)CC2)CC1
O=c1oc2ccc(Br)cc2cc1-c1csc(-c2ccc(Cl)cc2)n1
COc1ccc(OC)c(NC(=O)CC(=O)Nc2ccc3nc4n(c(=O)c3c2)CCCCC4)c1
O=S(=O)(c1ccc2c(c1)OCCO2)N1CCN(S(=O)(=O)c2c(F)cccc2F)CC1
Ic1ccc(Nc2nc(NCCN3CCOCC3)nc(N3CCOCC3)n2)cc1
C=CCNc1nnc(-c2cccc3ccccc23)o1
COc1ccc(CCNC(=O)c2c(C)oc3ncn(C)c(=O)c23)c(OC)c1
CC1=C(C(=O)Nc2ccc(Cl)cc2)C(c2ccccc2C)n2ncc(C(=O)Nc3ccc(C)cc3)c2N1 (centres undefined)
Cc1c(Cl)cccc1NC(=O)c1cccc(NC(=O)N2CCSc3ncccc32)c1
Nc1nc2nc(-c3ccc(Cl)cc3)cc(C(F)(F)F)n2n1
CCCc1cc(=O)[nH]c(SCc2nc(-c3ccccc3F)no2)n1
COC(=O)c1scc(-c2ccc(C)cc2)c1S(=O)(=O)N1CCN(c2ccc(C(C)=O)cc2)CC1
CCCCNS(=O)(=O)c1ccc2nc(-c3cccnc3)cc(C(=O)NCCC)c2c1
Cc1ccc(CN(C(=O)COc2ccc([N+](=O)[O-])cc2)c2ccccn2)cc1
c1cc(CNc2ccnc(-c3ccc4c(c3)OCO4)n2)ccn1
O=C(Nc1nnc(-c2ccccc2)s1)c1ccc(S(=O)(=O)N2CCCC2)cc1
COc1ccccc1CNc1ccc(-c2nc(-c3cccnc3)no2)cc1[N+](=O)[O-]
CC(C)CN(CCNC(=O)c1cn(C)c2ccc(S(=O)(=O)N3CCOCC3)cc2c1=O)CC(C)C
Cc1ccc(C)c(NC(=O)Cn2c(=O)n(-c3ccc(CC(=O)NCC4CCCO4)cc3)c(=O)c3ccccc32)c1 (centres undefined)
CC1(C)OC2CC(=O)OCC23C1CC(=O)C1(C)C3CC[C@@]2(C)[C@H](c3ccoc3)OC(=O)C3OC312 (some centres undefined)

Activity change, negative = inhibition, inactive:
O=C(O)CCCC/C=C\C[C@@H](O)/C=C/C=C/C=C\[C@@H](O)CCCC(=O)O -5.27% [at 0.322 µM]
